An excerpt weighted towards active compounds, which were near 11% of everything screened.
HPGD inh – qHTS Assay for Inhibitors of HPGD (15-Hydroxyprostaglandin Dehydrogenase). 15-hydroxyprostaglandin dehydrogenase [NAD(+)] (Homo sapiens), P15428. purified HPGD, NADH fluorescence kinetic, PGE2 substrate. Potency, µM, inactives show at the top dose activity change, negative = inhibition, hits mostly inhibitors. 4.3% of 150,000 active; also: potency is read from the fitted curve at half-maximal effect
Target sequence (P15428 whole entry, looked up): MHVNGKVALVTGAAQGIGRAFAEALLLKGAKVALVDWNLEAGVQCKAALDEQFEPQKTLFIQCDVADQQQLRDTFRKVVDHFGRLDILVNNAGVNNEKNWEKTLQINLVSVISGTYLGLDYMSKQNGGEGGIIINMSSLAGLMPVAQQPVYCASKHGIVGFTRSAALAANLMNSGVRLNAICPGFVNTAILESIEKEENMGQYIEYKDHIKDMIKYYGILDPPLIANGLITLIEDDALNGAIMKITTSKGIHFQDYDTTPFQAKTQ
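20 nM HPGD preincubated 15 min at room temperature with compound in 50 mM Tris-HCl pH 8, 0.01% Tween 20. Started with 1 mM NAD+ and 30 uM prostaglandin E2; NADH fluorescence (360/450 nm) read 5 times over 30-s intervals, last minus first.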
PNC assembly inh – High Content Assay for Compounds that inhibit the Assembly of the Perinucleolar Compartment; 3.1% of 140,000 active; PC3M PTB-GFP, PNC prevalence imaging, 16 h; stronger effect = lower value; AID 2417, 2010; activity change (PNC), negative = inhibition, % at 10 µM;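 active = readout at or below -70, meaning at least 70% loss of cells showing the perinucleolar compartment, a nuclear body marking cancer cells; inconclusive = readout between -30 and a set limit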;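 also: plate controls were DMSO wells for no effect and camptothecin positive control wells for full effect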
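PC3M cells stably expressing PTB-GFP, 750–1000 cells/well, treated 16 h at 37 °C with compound (23 nl of library stock), in duplicate. After paraformaldehyde fixation and Hoechst stain, imaged at 20x; PNC prevalence scored by image analysis.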
ALDH1A1 inh – qHTS Assay for Inhibitors of Aldehyde Dehydrogenase 1 (ALDH1A1) | Aldehyde dehydrogenase 1A1 (Homo sapiens), P00352 | AID 1030, 2008 | Purified ALDH1A1, NADH fluorescence, propionaldehyde substrate | Potency, µM (doses to about 75.3 µM), for the others: top-dose activity, negative = inhibition, hits mostly inhibitors | 7.3% of 220,000 active;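 also: potency is read from the fitted curve at half-maximal effect; plate controls were no enzyme wells and a reference inhibitor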
Active calls of the source: *; ? = inconclusive; / = not tested or not shown; ! = a repeat was not active; [ ] = remark or other dose. Unless noted, calls follow the shape of the dose curve; as a rule, active = well fitted inhibition curve with a large enough effect (not every such curve was filed as active); inconclusive = small, poorly fitted or top-dose-only effect, or another doubt; inactive = no such curve, though single readings can be large or run the other way. Unless noted, % is scaled to controls: 0 for no effect and ±100 for the full control effect.

SMILES	HPGD inh	PNC assembly inh	ALDH1A1 inh
CC[C@]12CCCN3CCC4(c5ccccc5NC4C(C(=O)O)C1)C32 (some centres undefined)	-7.3%	/	10.5%
CCC1=C(C[C@H]2NCCc3cc(OC)c(OC)cc32)C[C@H]2c3ccccc3CCN2C1	-1.4%	/	15.8%[13.5 µM]
O=C(c1csnn1)N1CCC2(CC1)CN(Cc1ccncc1)C2	-5.9%	/	-12.6%
S=c1[nH]nc(-c2ccco2)n1/N=C/c1cccs1	28.2µM*	-23.6	25.1µM*
COc1cccc(-n2c(/C=C/c3ccc(O)c(O)c3)nc3ccccc3c2=O)c1	/	/	25.1µM*
O=C(Oc1ccccc1)N1CCC2(CCN(Cc3nccs3)CC2)CC1	-1.5%	/	-10.1%
C=CCn1c(=O)c(C=Nc2cccc([N+](=O)[O-])c2)c(O)n(CCCC)c1=O	-4.8%	27.0	-8.3%
Cc1ccc(N=C=O)cc1N=C=O	-3.4%	/	-1.9%
COC(=O)N1CCC2(CCN(CC(C)C)CC2)CC1	-6.8%	/	2.4%
Cc1ccc(-n2c(C)nc3ccccc3c2=O)cc1C	/	/	2.8%
CO[C@H]1C=C2CCN(C)[C@@H]2[C@@H]2c3cc4c(cc3C(=O)O[C@H]21)OCO4	-3.0%	/	?
C=C1C(O)C2OC3(CCC(/C=C/C(C)C4CC(C)=CC5(OC(CC(C)(O)C(=O)O)CCC5O)O4)O3)CCC2OC1C(O)CC(C)C1OC2(CCCCO2)CCC1C (centres undefined)	-1.6%	/	3.4%[2.48 µM]
O=[N+]([O-])c1ccccc1CCl	1.9%	/	12.6µM*
COc1ccc(N2CC(C(=O)NCc3ccco3)CC2=O)cc1 (centres undefined)	/	/	25.1µM*
COc1ccc(-n2c(/C=C/c3ccc4c(c3)OCO4)nc3ccccc3c2=O)cc1	398.0%	49.1	?
C=CCN1CCC23c4c5ccc(O)c4OC2/C(=N/N=C2\CCC4(O)C6Cc7ccc(O)c8c7C4(CCN6CC=C)C2O8)CCC3(O)C1C5 (centres undefined)	/	/	-6.3%
CN1CN(c2cccc([N+](=O)[O-])c2)CN=C1N[N+](=O)[O-]	/	/	-11.7%
COc1ccc(Cn2c(N)c(C(=O)NCc3ccco3)c3nc4ccccc4nc32)cc1	?	32.0	?
CC(C)[C@@]1(NC(=O)[C@@H]2C[C@@H]3c4cccc5[nH]cc(c45)C[C@H]3N(C)C2)O[C@@]2(O)C3CCCN3C(=O)[C@H](Cc3ccccc3)N2C1=O (some centres undefined)	-21.6%	/	-10.0%
O=NN(c1ccccc1)c1ccccc1	-5.8%	/	?
COc1ccc2c3c1O[C@H]1[C@@H](O)C=C[C@H]4C(C2)NCCC341 (some centres undefined)	/	/	-6.0%
O=C(O)CN1CCN(CC(=O)O)CC(=O)[O][Hg][O]C(=O)C1	0.0398µM*	/	1.58µM*
C1CCc2nnnn2CC1	-7.1%	/	-7.3%
Cc1ccc(NC(=[OH+])c2cc3ccccc3cc2O)c(C)c1.Cc1ccc(NC(=[OH+])c2cc3ccccc3cc2O)c(C)c1.[Ni]	1.78µM*	/	-19.6%[13.5 µM]
S=c1[nH]nc(-c2ccco2)n1-c1cccc2ccccc12	?	19.3	?
SMILES	HPGD inh	PNC assembly inh	ALDH1A1 inh
O=C1NC(=S)NC(=O)C1C/C=C/c1ccccc1	10µM*	-1.3	28.2µM*
CCOP(=S)(OCC)SCCSCC	-11.1%	/	14.1µM*
COc1ccc(C(=O)O)cc1OC	-3.0%	/	-8.5%
COC(C)C(O)(C(=O)OC1=CCN2CC[C@H](O)[C@H]12)C(C)C (some centres undefined)	4.2%	/	10.1%
CN1C[C@@H](C(=O)N[C@@]2(C)O[C@]3(O)C4CCCN4C(=O)[C@@H](Cc4ccccc4)N3C2=O)C=C2c3cccc4[nH]cc(c34)C[C@@H]21 (some centres undefined)	-30.0%	/	?
Cc1nc2ccccc2c(=O)n1-c1cccc(O)c1	6.9%	-107.1*	-1.5%
O=C(c1ccccc1F)c1cn(Cc2ccccc2)c2ccccc12	-0.5%	8.4	-12.7%
CC1=NN(c2ccccc2)C(=O)[C@@H]1N=Nc1ccc([As](=O)(O)O)c(O)c1	-5.9%	/	3.55µM*
CCC(C)n1c(O)c(C(c2ccccn2)c2c(O)n(C(C)CC)c(=S)[nH]c2=O)c(=O)[nH]c1=S (centres undefined)	31.6µM*	?	7.08µM*
O=Cc1cn(Cc2cccc([N+](=O)[O-])c2)c2ccccc12	-17.3%	?	3.98µM*
O=C1Nc2ccc(Cl)cc2C(c2ccccc2Cl)=NC1O (centres undefined)	-0.7%	/	12.8%
CC(C)CN1CC2(CCN(C(=O)Oc3ccccc3)CC2)C1	-2.0%	/	-0.2%
CC(C)CNCCc1ccccn1	-3.1%	/	15.8%[13.5 µM]
C[C@@H](N)Cn1ccc2cc(F)c(Cl)cc21	5.9%	/	2.3%
C[C@H](N)[C@@H](O)c1ccccc1	-3.6%	/	-6.1%[20.9 µM]
C=CCn1c(=O)c(C=Nc2c(OC)cccc2[N+](=O)[O-])c(O)n(CCCC)c1=O	-13.7%	14.4	12.6µM*
O=C(NCc1ccccn1)c1ccccc1Cl	6.31µM*	14.5	?
CC(=O)O[C@H]1C(=O)[C@@]2(C)C([C@H](OC(=O)c3ccccc3)[C@]3(O)C[C@H](OC(=O)[C@H](O)[C@@H](NC(=O)c4ccccc4)c4ccccc4)C(C)=C1C3(C)C)[C@]1(OC(C)=O)CO[C@@H]1C[C@@H]2OC(=O)[C@H](C)NC(=O)c1ccc(-c2c3ccc(=O)cc-3oc3cc(O)ccc23)c(C(=O)O)c1 (some centres undefined)	-3.5%	/	-0.3%[13.5 µM]
O=[N+]([O-])c1cccc2ccccc12	-5.0%	/	?
Nc1nc(N)c(N=Nc2ccc([As](=O)(O)O)c(O)c2)c(N)n1	-3.3%	/	8.9%[13.5 µM]
Nn1c(Cc2cccc3ccccc23)n[nH]c1=S	/	/	22.4µM*
CC1(C)C(O)CC(=O)[C@]2(C)C1CC(=O)[C@]1(C)C2CC[C@@]2(C)C(c3ccoc3)OC(=O)C3O[C@@]321 (some centres undefined)	-13.3%	/	1.4%
CCOP(=O)(OCC)C(NC(=O)c1ccccc1Cl)=C(Cl)Cl	-11.6%	18.3	3.5%
O=Cc1cn(Cc2ccccc2F)c2ccccc12	/	/	0.447µM*
CN(C)CCCc1c[nH]c2ccccc12	-7.5%	/	2.7%[13.5 µM]
SMILES	HPGD inh	PNC assembly inh	ALDH1A1 inh
Clc1cncc(N2CCNCC2)n1	?	/	22.4%
Cn1c(O)c(C(c2ccccn2)c2c(O)n(C)c(=S)n(C)c2=O)c(=O)n(C)c1=S	-2.3%	48.5	?
CC1(C)S[C@@H]2[C@H](N)C(=O)N2C1C(=O)O (some centres undefined)	-10.5%	/	-0.4%
O=C(/C=C/c1ccc(Cl)cc1)N[C@@]12CCC(=O)[C@@H]3Oc4c(O)ccc5c4[C@@]31CCN(CC1CC1)C2C5	/	/	7.4%
O=C(O)c1cc(O)c(O)c(O)c1	7.08µM*!	/	2µM*
CC(=O)OCC1=C(C(=O)O)N2C(=O)C(NC(=O)CCCC(N)C(=O)O)C2SC1 (centres undefined)	-16.9%	/	-0.4%
CC(O)CCl (centres undefined)	0.8%	/	22.1%
O=Cc1cn(CCCOc2ccccc2)c2ccccc12	?	-17.3	?
O=Cc1cn(Cc2c(F)cccc2Cl)c2ccccc12	/	/	3.16µM*
c1csc(CN2CC[C@@]3(CCCNC3)C2)n1	-13.0%	/	22.4µM*

Screening data from PubChem BioAssay.
